TDP1 cell CPT: qHTS for Inhibitors of human tyrosyl-DNA phosphodiesterase 1 (TDP1): qHTS in cells in presence of CPT. chicken DT40 Tdp1-/-;hTDP1 cells + 20 nM CPT, ATP luminescence, 48 h. Potency, µM (series often up to 46.2 µM), most hits filed as inhibitors. hit rate 12% among 420,000; note: nearly all actives have a fitted effect of over 55% in size
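Chicken DT40 Tdp1-/- cells stably complemented with human TDP1 were seeded at 400 cells/well in medium containing 20 nM camptothecin, exposed to pin-transferred compounds, and grown at 37 °C for at least 48 hr. Viability was read as ATP luminescence.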
IL1B secr inh: qHTS for Inhibitors of Inflammasome Signaling: IL-1-beta AlphaLISA Primary Screen | THP-1 LPS/ATP IL-1B secretion, AlphaLISA, 16 h; active compounds read low | activity change, % at 57.5 µM | hit rate 4.7% among 360,000; in the data active = activity change below about -50%; inconclusive = mostly about -30% to -49%
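THP-1 cells pretreated 1 hr with compounds (up to 57.5 uM final), then stimulated with LPS (250 ng/mL final) plus ATP (1.25 mM final); secreted IL-1B measured by AlphaLISA after 16 hr, decreased signal indicating inhibition.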
DRD3 agonist: qHTS of D3 Dopamine Receptor Agonist: qHTS; D(3) dopamine receptor (Homo sapiens), P35462; D3R DiscoveRx beta-arrestin cells, luminescence, 90 min; max activation, %; hit rate 0.58% among 410,000; AID 652048, 2013; in the data active = max activation above about 30%
Target sequence (P35462 whole entry, looked up): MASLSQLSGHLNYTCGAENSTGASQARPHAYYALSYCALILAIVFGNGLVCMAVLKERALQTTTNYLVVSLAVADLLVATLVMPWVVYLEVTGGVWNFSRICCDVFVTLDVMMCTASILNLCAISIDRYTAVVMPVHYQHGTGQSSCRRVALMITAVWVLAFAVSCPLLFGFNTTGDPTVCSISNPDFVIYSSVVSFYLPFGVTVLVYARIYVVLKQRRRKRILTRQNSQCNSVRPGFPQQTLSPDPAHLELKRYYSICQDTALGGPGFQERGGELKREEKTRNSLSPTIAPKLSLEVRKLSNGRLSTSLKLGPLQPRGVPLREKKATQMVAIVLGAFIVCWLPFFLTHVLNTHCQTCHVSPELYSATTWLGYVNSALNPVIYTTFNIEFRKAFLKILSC
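Agonist mode: compounds and dopamine controls were applied to plated cells for 90 min at 37 degrees C after an overnight attachment at 1500 cells/well. Luminescent read-out followed 30 - 60 minutes at room temperature with DiscoveRx detection reagent.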
D3 antag: qHTS of D3 Dopamine Receptor Antagonist: qHTS; D(3) dopamine receptor (Homo sapiens), P35462; D3R cells, DiscoveRx beta-arrestin luminescence, antagonist mode; active compounds read low; max response, negative = inhibition, %; hit rate 2.5% among 360,000; AID 652054, 2013; in the data active = max response below about -50%; inconclusive = no clear call, values can overlap the other calls
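Cells expressing the human receptor were seeded at 1500 cells/well, incubated overnight at 37 degrees C in 5% CO2, then exposed to library compounds with dopamine controls for 90 minutes at 37 degrees C before luminescent detection.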
TDP1 cell noCPT: qHTS for Inhibitors of human tyrosyl-DNA phosphodiesterase 1 (TDP1): qHTS in cells in absence of CPT | DT40 Tdp1-/- hTDP1 cells, no CPT, ATP luminescence, 48 h | Potency, µM (doses to about 46.2 µM), usual class: inhibitors | hit rate 15% among 420,000 | AID 686978, 2013; note: nearly all actives have a fitted effect of over 55% in size
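Chicken DT40 Tdp1-/- cells stably complemented with human TDP1 were seeded at 400 cells/well with DMSO in place of 20 nM camptothecin. After compound pinning, cells grew at least 48 hr at 37 °C; viability read by CellTiter-Glo luminescence.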
ClpP mod: qHTS Assay for Activators of ClpP. ATP-dependent Clp protease proteolytic subunit (Bacillus subtilis (strain 168)), P80244. purified B. subtilis ClpP, FRET peptide cleavage, 20 min. Potency, µM (doses to about 57.5 µM). hit rate 1.9% among 340,000. AID 651965, 2013; active = well fitted falling curve with a large enough effect; inconclusive = small, poorly fitted or top-dose-only effect; inactive = no such curve, though single readings can be large or run the other way; note: the source files actives as falling curves though it sought activators and does not explain the sign; nearly all actives have a fitted effect of over 65% in size
Target sequence (P80244 whole entry, looked up): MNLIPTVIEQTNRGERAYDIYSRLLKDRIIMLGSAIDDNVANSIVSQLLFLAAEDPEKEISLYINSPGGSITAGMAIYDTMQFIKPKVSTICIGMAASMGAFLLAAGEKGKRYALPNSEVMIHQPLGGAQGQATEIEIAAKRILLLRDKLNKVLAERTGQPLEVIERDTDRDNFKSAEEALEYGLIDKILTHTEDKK
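ClpP 10 microg/mL final, pH 8 Tris/KCl buffer with BSA, glycerol, Tween-20; compound pinned in; FRET-FV substrate; RT 20 min; Ex320/Em430; ΔFRET vs ADEP 5.8 microM, DMSO, no enzyme.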
Large screens that a line does not name were inactive; ! = repeats disagree. Shown are actives, neighbours in structure and some others; about 21% of the full set was active somewhere. Unless noted, calls come from the whole dose curve; as a rule, active = well fitted inhibition curve with a large enough effect; inconclusive = small, poorly fitted or top-dose-only effect; inactive = flat fitted curve, though single readings scatter.

O=C(c1ccccc1)N1N=C(c2ccccc2O)CC1c1ccccc1 (stereo not drawn)	TDP1 cell CPT 21µM, TDP1 cell noCPT inconclusive
COc1ccc(NS(=O)(=O)c2ccc(S(=O)(=O)N3CCCC3)cc2)cc1	TDP1 cell CPT inconclusive, TDP1 cell noCPT 21µM
FC(F)(F)c1cc(CCN2CCNC[C@@H]2c2ccccc2)cc(C(F)(F)F)c1	TDP1 cell CPT 16.4µM, IL1B secr inh inconclusive, TDP1 cell noCPT inconclusive
Cc1cc(-c2nnc(SCC(=O)Nc3ccc(C)c(C)c3)n2N)n[nH]1	none
Cc1cc(C)c2nc(N(CCCN(C)C)C(=O)C3=COCCO3)sc2c1	TDP1 cell CPT 16µM, IL1B secr inh inconclusive, TDP1 cell noCPT 21µM
CC1(C(=O)Nc2cccc(C#N)c2)CCN1C(=O)C1(c2ccccc2)CC1 (stereo not drawn)	TDP1 cell CPT 5.17µM, TDP1 cell noCPT inconclusive
O=C(COC(=O)c1ccc(Cl)c(S(=O)(=O)N2CCCC2)c1)NCc1ccccc1	TDP1 cell CPT inconclusive
O=C1CCCc2nc(N3CCN(Cc4ccccc4)CC3)ncc21	TDP1 cell CPT inconclusive
CCC1CCCCN1C(=O)Cn1c(=O)n(CC2CCC(C(=O)NC)CC2)c(=O)c2sccc21 (stereo not drawn)	none (no result: IL1B secr inh, D3 antag)
Cc1ccc(C(=O)OCC(=O)c2c[nH]c3ccccc23)cc1S(=O)(=O)N1CCCCC1	TDP1 cell CPT 23µM, TDP1 cell noCPT 18µM
CCOc1cc(OCC)c(C(=O)CCC(=O)O)cc1OCC	none (no result: IL1B secr inh, D3 antag, ClpP mod)
CCOC(=O)N1CCN(C(=S)NC(=O)c2ccc(F)c(F)c2)CC1	TDP1 cell CPT inconclusive, TDP1 cell noCPT 15µM, ClpP mod 28µM
COc1ccccc1Nc1cc(C(=O)NCCCN2CCOCC2)c2ccccc2n1	TDP1 cell noCPT inconclusive
O=C(O)CSc1ncnc2sc(-c3ccccc3)cc12	none (no result: ClpP mod)
Cc1ccc(S(=O)(=O)N2CCC[C@H]2C(=O)NC2=NCCS2)cc1	none
CCCCCCCCCOC(=O)C(CC(=O)O)N1CCOCC1 (stereo not drawn)	D3 antag -52
COc1ccccc1CCNC(=O)Cn1ccc2cc(S(=O)(=O)N3CCCCC3)ccc21	TDP1 cell CPT inconclusive, TDP1 cell noCPT inconclusive (no result: IL1B secr inh, D3 antag)
COc1ccc(-c2noc(C3CCCN(S(=O)(=O)c4ccc(C)c(Cl)c4)C3)n2)cc1OC (stereo not drawn)	TDP1 cell CPT inconclusive, TDP1 cell noCPT 21µM
O=C(CC1SC2=NCCN2C1=O)Nc1ccc(Br)cc1 (stereo not drawn)	none
CCOc1ccc2nc(CN3CCN(Cc4ccsc4)C(CCO)C3)ccc2c1 (stereo not drawn)	TDP1 cell CPT inconclusive, TDP1 cell noCPT 18µM
COc1cccc(CNc2ncc(C(=O)Nc3cc(OC)c(OC)c(OC)c3)c(C)n2)c1	TDP1 cell CPT 8.2µM, TDP1 cell noCPT 9.2µM
Cc1ccccc1CN1C(=O)c2ccccc2S(=O)c2ccc(C(=O)NCc3ccccc3)cc21 (stereo not drawn)	TDP1 cell CPT inconclusive, TDP1 cell noCPT inconclusive (no result: IL1B secr inh, D3 antag)
CC(=O)c1cccc(-c2ccnc3c2CC(C(=O)NCc2ccccc2)O3)c1 (stereo not drawn)	TDP1 cell CPT 0.73µM, TDP1 cell noCPT 0.65µM
OCCNCC(O)Cn1ccc2ccccc21 (stereo not drawn)	D3 antag -51.9
CC(=O)N1CCN(S(=O)(=O)c2cccc(C(=O)OCc3ccc(F)cc3)c2)CC1	TDP1 cell CPT inconclusive, TDP1 cell noCPT 18µM
Cc1ccc(CC(=O)Nc2ccccc2-c2ccccc2)cc1C	TDP1 cell CPT inconclusive, TDP1 cell noCPT inconclusive
O=C(c1ccco1)N1c2ccccc2Sc2ccccc21	TDP1 cell CPT inconclusive, IL1B secr inh -50, TDP1 cell noCPT inconclusive
COc1cccc(C(=O)N(Cc2cc3cc4c(cc3nc2N(C)C)OCO4)CC2CCCO2)c1 (stereo not drawn)	none (no result: IL1B secr inh, DRD3 agonist, D3 antag, ClpP mod)
COc1cc(-c2nc3ccc4ccccc4c3c3c2CCC3)cc(OC)c1O	TDP1 cell CPT 21µM, TDP1 cell noCPT 16µM
Cc1ccc(SSc2cc(C)ccc2N)c(N)c1	TDP1 cell CPT 7.3µM, IL1B secr inh -108, TDP1 cell noCPT 8.2µM
CSc1cccc(CN2CCN(Cc3ccc(F)c(F)c3)C(CCO)C2)c1 (stereo not drawn)	TDP1 cell CPT inconclusive, D3 antag -63, TDP1 cell noCPT inconclusive (no result: ClpP mod)
O=C1c2ccccc2C(Nc2cccnc2)N1Cc1ccccc1Cl (stereo not drawn)	TDP1 cell CPT inconclusive, TDP1 cell noCPT 21µM
COc1ccc(-n2ncc(Cl)c(Cl)c2=O)cc1	TDP1 cell CPT 4.11µM, IL1B secr inh -106.6, D3 antag -74.4, TDP1 cell noCPT 2.91µM (no result: ClpP mod)
CCCCCC(=O)N1C[C@@H](n2cc(C3CC3)nn2)[C@H](O)C[C@@H]1c1ccccc1	TDP1 cell CPT inconclusive, TDP1 cell noCPT inconclusive
CCOc1ccc(CNC(=O)CCn2nc(C)c3c(C)n(-c4ccccc4)nc3c2=O)cc1	none (no result: IL1B secr inh, D3 antag)
NC(=O)c1cnn(-c2cc(Oc3ccccc3)ncn2)c1N	none (no result: ClpP mod)
O=C(CCCOc1ccccc1)N1CCN(C(=O)c2ccco2)CC1	none
CC[C@H](CC[C@@H](C)[C@H]1CC[C@H]2[C@@H]3CC=C4C[C@@H](O)CC[C@]4(C)[C@H]3CC[C@]12C)C(C)C	none (no result: IL1B secr inh, D3 antag, ClpP mod)
COc1ccc(N(C(=O)c2snc(C(N)=O)c2N)C(C(=O)NC2CCCC2)c2cccs2)c(OC)c1 (stereo not drawn)	TDP1 cell CPT inconclusive, TDP1 cell noCPT 21µM (no result: ClpP mod)
O=C1CC[C@@H](C(=O)N[C@H]2C[C@@H]2c2ccccc2)N1	none (no result: IL1B secr inh, D3 antag, ClpP mod)
COc1cccc(NC(=O)CN2C(=O)CSc3ccc(S(=O)(=O)N4CCC(C)CC4)cc32)c1	TDP1 cell CPT inconclusive, IL1B secr inh -89, TDP1 cell noCPT inconclusive
COc1ccc(Nc2nc(-c3cccc(OC)c3O)nc3ccccc23)cc1	TDP1 cell CPT inconclusive, TDP1 cell noCPT 16µM
COc1ccc(-c2cc3nc(C)cc(-c4ccc(OC)cc4)n3n2)cc1	TDP1 cell CPT inconclusive, TDP1 cell noCPT inconclusive
Cc1ccc(Cc2c(-c3ccco3)nc3c(C)cc(Br)cn23)cc1	TDP1 cell CPT 3.7µM, IL1B secr inh -70, D3 antag inconclusive, TDP1 cell noCPT 6.5µM
O=[N+]([O-])c1cc(-c2nc(-c3ccccc3)no2)ccc1NC1CCCC1	none (no result: IL1B secr inh, D3 antag)
NC(=O)c1cc2ccc(O)cc2oc1=Nc1ccccc1	TDP1 cell CPT 14.6µM, TDP1 cell noCPT inconclusive
Cc1ccc2nc(N(CCN(C)C)C(=O)c3ccc4c(c3)OCCO4)sc2c1	none
CN(C(=O)c1cccc(NC(=O)Cc2ccc(NC(=O)C3CCCN(C(=O)C4CCC4)C3)cc2)c1)C1CCCC1 (stereo not drawn)	TDP1 cell CPT inconclusive, TDP1 cell noCPT inconclusive
C1=Nc2c(Nc3ccccc3)ncnc2Oc2ccccc21	TDP1 cell CPT 9.2µM, TDP1 cell noCPT 10µM
